Screens as filed in PubChem.
A selection: hits, their analogues and other compounds. The true share with any hit is near 2.1%.
Mito fusion yeast = qHTS Assay for Small Molecule Inhibitors of Mitochondrial Division or Activators of Mitochondrial Fusion | S. cerevisiae fusion-defective mutant growth rescue, CellTiterGlo 48 h | 320,000 tested, 0.23% active | Potency, µM (top dose mostly 46.1 µM), for inactives: top-dose growth rescue (activation), usual class: activators; note: potency is the fitted concentration of half-maximal effect; % of control where 0% means no effect; nearly all actives have a fitted effect of over 45% in size
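Temperature-sensitive fusion-defective S. cerevisiae (e.g. fzo1-1, mgm1-5) were grown with compound in YPEG medium (3% ethanol, 3% glycerol) for 48 hours at 37C. Growth rescue was measured as viability by CellTiterGlo luminescence after 10 minutes at ambient.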
ClpP mod = qHTS Assay for Activators of ClpP; 340,000 tested, 1.9% active; ATP-dependent Clp protease proteolytic subunit (Bacillus subtilis (strain 168)), P80244; Potency, µM (series often up to 57.5 µM), for inactives: top-dose activity change, negative = active; purified B. subtilis ClpP, FRET peptide cleavage, 20 min; active = well fitted falling curve with a large enough effect; inconclusive = small, poorly fitted or top-dose-only effect; inactive = no such curve, though single readings can be large or run the other way; note: potency is the fitted concentration of half-maximal effect; the source files actives as falling curves though it sought activators and does not explain the sign; nearly all actives have a fitted effect of over 65% in size
Target sequence (P80244 whole entry, looked up): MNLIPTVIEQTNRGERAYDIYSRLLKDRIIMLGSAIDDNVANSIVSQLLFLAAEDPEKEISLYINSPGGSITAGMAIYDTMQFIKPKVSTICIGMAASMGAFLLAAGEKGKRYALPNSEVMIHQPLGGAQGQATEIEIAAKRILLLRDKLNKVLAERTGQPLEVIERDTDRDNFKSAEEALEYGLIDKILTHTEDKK
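ClpP 10 microg/mL final, pH 8 Tris/KCl buffer with BSA, glycerol, Tween-20; compound pinned in; FRET-FV substrate; RT 20 min; Ex320/Em430; ΔFRET vs ADEP 5.8 microM, DMSO, no enzyme.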
B2AR arrestin = qHTS assay of beta-arrestin-biased ligands of beta2-adrenergic receptor | Potency, µM (titrated, usually from 46.1 µM), for the others: top-dose activation, usual class: activators | beta-arrestin recruitment to beta2AR, cell-based reporter | Beta-2 adrenergic receptor (Homo sapiens), P07550 | 330,000 tested, 0.02% active;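 note: potency is the fitted concentration of half-maximal effect; 0% = DMSO controls and full agonism = EC100 isoproterenol or metaproterenol; nearly all actives have a fitted effect of over 65% in size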
Target sequence (P07550 whole entry, looked up): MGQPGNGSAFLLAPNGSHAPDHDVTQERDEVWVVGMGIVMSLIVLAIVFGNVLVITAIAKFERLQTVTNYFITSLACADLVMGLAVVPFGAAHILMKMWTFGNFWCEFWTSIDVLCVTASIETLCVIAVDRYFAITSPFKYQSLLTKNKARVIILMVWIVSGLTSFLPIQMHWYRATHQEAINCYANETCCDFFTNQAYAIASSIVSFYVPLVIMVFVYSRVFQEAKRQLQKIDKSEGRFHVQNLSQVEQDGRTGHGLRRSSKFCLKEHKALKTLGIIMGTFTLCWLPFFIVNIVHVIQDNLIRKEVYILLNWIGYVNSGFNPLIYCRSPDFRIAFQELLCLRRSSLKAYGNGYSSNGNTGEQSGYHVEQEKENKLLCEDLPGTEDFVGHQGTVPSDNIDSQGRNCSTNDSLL
p53 reactivator = qHTS assay for re-activators of p53 using a Luc reporter | Potency, µM (doses to about 92.2 µM), without a hit: at the top dose activity change, positive = activation, most hits filed as activators | H1299 p53-A138V BP100-luciferase reporter, luminescence, 24 h | 320,000 tested, 0.063% active; note: potency is the fitted concentration of half-maximal effect; % of control where 0% means no effect; nearly all actives have a fitted effect of over 45% in size
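H1299 (p53-null), stable ts p53-A138V + BP100-Luc; 1000 cells/well, Opti-MEM/10% FBS; cpd 4 pt, 1:5; 24 h, 37 deg C, 5% CO2; detection reagent 10 min RT; luminescence.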
Giardia kill = Small Molecules that selectively kill Giardia lamblia: qHTS; 340,000 tested, 0.15% active; activity change, % at 7.66 µM, hits read low; Giardia lamblia trophozoite viability; AID 540267, 2011; in the data active = activity change below about -80%; inconclusive = between about -30% and that limit;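 note: parasites exposed to compound for two days anaerobically before the ATP read; % is set by controls: 0 for no effect and ±100 for the full control effect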
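Luminescence from cellular ATP indicates surviving trophozoites (100 cells/well) following 48 hrs anaerobic compound treatment at 37 deg C; signal develops 15-30 min at room temperature.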
uPA surface inh = qHTS for Inhibitors of Cell Surface uPA Generation; cell surface uPA generation assay, qHTS; Potency, µM (highest dose often 38.3 µM), for the others: at the top dose activity change, negative = inhibition, hits mostly inhibitors; 330,000 tested, 0.31% active; AID 540303, 2011; active = well fitted inhibition curve with a large enough effect; inconclusive = small, poorly fitted or top-dose-only effect; inactive = no such curve, though single readings can be large or run the other way; tested in mouse RAW 264.7 cells; note: potency is the fitted concentration of half-maximal effect; % is set by controls: 0 for no effect and ±100 for the full control effect; nearly all actives have a fitted effect of over 55% in size
Numbers without * were called inactive; ? = inconclusive; . = no result given; ! = not confirmed by another sample. Unless noted, calls come from the whole dose curve; as a rule, active = well fitted curve in the direction sought with a large enough effect; inconclusive = small, poorly fitted or top-dose-only effect, or another doubt; inactive = no such curve, though single readings can be large; an effect the other way counts as inactive or inconclusive.

SMILES	Mito fusion yeast	ClpP mod	B2AR arrestin	p53 reactivator	Giardia kill	uPA surface inh
C/C(=C1/C=Nc2ccccc21)c1ccc(N(C)C)cc1	.	-12.8%	.	.	.	.
O=C(Nc1nc2nccc(-c3ccccc3)n2n1)c1ccccc1	4.8%	.	0.5%	2.5%	10.9	-3.0%
COc1ccc(Cl)cc1C(=O)NCCS(=O)(=O)N1CCN(c2ccccc2OC)CC1	.	-1.7%	.	.	.	.
COC(=O)c1ccc(Cn2cc(C(F)(F)F)ccc2=O)cc1	-3.7%	.	0.0%	-2.3%	3.5	3.0%
Cc1nc(N2CCN(C(=O)c3ccco3)CC2)c2c3c(sc2n1)CC(C)CC3 (centres undefined)	4.5%	-3.7%	-0.3%	-4.8%	-1.9	2.82µM*
COCCNC(=O)CN1C(=O)/C(=C/c2ccccc2)Oc2ccc(C(C)(C)C)cc21	20µM*	4.0%	0.3%	-6.0%	-5.3	-12.0%
COc1ccc(OC)c(-c2cc(C(=O)Nc3c(C)nn(Cc4ccccc4Cl)c3C)no2)c1	-10.9%	35.5µM*	-0.1%	-24.7%	-1.6	.
CC1(C)[C@@H](O)CC[C@]2(C)[C@H]3C(=O)C=C4[C@@H]5C[C@@](C)(C(=O)O)CC[C@]5(C)CC[C@@]4(C)[C@]3(C)CC[C@@H]12	1.5%	1.0%	-0.6%	-2.1%	-10.6	-0.4%
Cn1c(=O)c(=O)n(C)c2cc(NS(=O)(=O)c3ccc(Br)cc3)c(Cl)cc21	.	-1.0%	.	.	.	.
O=C(CSc1n[nH]c(-c2ccc(S(=O)(=O)N3CCCCC3)cc2)n1)Nc1nccs1	0.5%	28.2µM*	0.0%	11.7%	-15.9	4.3%
COc1ccc(-n2c(C)cc(C(=O)COc3ccc(C)nc3[N+](=O)[O-])c2C)cc1	?	3.4%	0.4%	?	-80.8*	9.6%
COc1ccc(Cn2c(N)c(S(=O)(=O)c3cccs3)c3nc4ccccc4nc32)cc1	-3.1%	8.91µM*	-0.3%	-6.1%	-2.2	-2.5%
O=c1c2[nH]c3ccccc3c2ncn1CCN1CCCCC1	1.1%	25.1µM*	-0.1%	6.2%	5.7	-0.9%
CCCC[C@H]1CCCO[C@@](C(=O)NCc2ccc(C)o2)(C(F)(F)F)C1	.	.	.	.	-12.0	.
CCOc1cc2[nH]c(=O)n(CCCC(=O)N3CCN(c4ccc(OC)cc4)CC3)c(=O)c2cc1OCC	.	-9.2%	.	.	.	.
CCOC(=O)Cn1c(=NC(=O)c2sc3ccccc3c2Cl)sc2cc(S(N)(=O)=O)ccc21	1.8%	?	-0.4%	-3.1%	-24.2	9.1%
CC1CCC2(CC1)Nc1ccccc1C(=O)N2c1ccccc1 (centres undefined)	0.3%	28.2µM*	-0.5%	15.9%	17.0	-0.1%
Cc1cc(C)cc(Nc2ccc(C(=O)O)cc2N)c1	5.5%	28.2µM*	-0.6%	?	-17.8	3.9%
CCOC(=O)c1c(-c2ccc(-c3ccccc3)cc2)csc1NC(=O)CCN1CCOCC1	10µM*	?	0.4%	-9.4%	17.5	1.2%
CCOc1ccc(NC(=O)C2Cc3ccccc3N2C(=O)c2ccccc2)cc1 (centres undefined)	.	7.1%	.	.	.	.
CCOc1ccccc1CNC(=O)C1CCN(c2nnc(-n3c(C)ccc3C)s2)CC1	.	7.9%	.	.	.	.
COc1cc2c(cc1NC(=S)Nc1cccc(C)c1)oc1ccccc12	0.0%	11.2µM*	0.3%	12.4%	34.9	.
CCC(C)C(=O)OC1CCC=C2C=CC(C)C(CCC3CC(O)CC(=O)O3)C21 (centres undefined)	.	1.2%	.	.	13.2	-13.9%
CCc1cccc2sc(N3CCN(C(=O)C4CC4)CC3)nc12	.	1.8%	.	.	.	.
Cc1ccc(OCCn2cc(/C=C3\C(=O)NN(c4ccccc4)C3=O)c3ccccc32)cc1	10.8%	17.8µM*	-0.9%	1.3%	-3.6	7.2%
SMILES	Mito fusion yeast	ClpP mod	B2AR arrestin	p53 reactivator	Giardia kill	uPA surface inh
CC1(C)CC(=O)C([N+](=O)[O-])=C(NCCCC(=O)O)C1	-1.5%	14.1µM*	-0.8%	-7.4%	20.9	31.4%
COc1cccc(-c2sc3ccc(OC)cc3c2-c2ccc(O)cc2)c1	?	28.2µM*	0.5%	-3.0%	-22.6	25.4%
COc1c(-c2ccc(O)c(O)c2)oc2cc(O)cc(O)c2c1=O	0.631µM*	-1.8%	?	12.8%	?	?
O=C(Cc1cccs1)NC1(C(=O)NC2CCCC2)CCCCC1	-1.6%	25.1µM*	-0.5%	-4.0%	30.4	-0.7%
COC(=O)CN1C(=O)CSc2ccc(S(=O)(=O)Nc3cccc(Cl)c3C)cc21	.	-1.6%	.	.	.	.
Cc1cc(NC(=O)NCc2ccccc2)c(=O)n(Cc2ccc(F)cc2)c1	4.1%	.	-0.4%	2.3%	-11.0	1.3%
CC1CN(C(=O)COC(=O)c2cnc(Cl)c(Cl)c2)CC(C)O1 (centres undefined)	.	31.6µM*	-0.1%	8.6%	-6.5	-14.8%
COc1ccc2c(c1)C1(Nc3ccccc3-c3nc4ccccc4n31)C(=O)N2 (centres undefined)	-1.1%	1.3%	-0.1%	-6.8%	-6.4	-0.6%
Cc1ccc(C(=O)Nc2ccc3nc(SCC(=O)N4CCCc5ccccc54)sc3c2)cc1	.	20µM*	.	.	.	.
Cc1ccc2[nH]c(=O)c(C(c3nnnn3CC3CCCO3)N3CCOCC3)cc2c1 (centres undefined)	3.3%	22.4µM*	-0.2%	-4.3%	-1.3	.
Cc1nc(-c2cccc(F)c2)sc1CCNC(=O)C(=O)Nc1ccc2c(c1)OCO2	.	-6.0%	.	.	.	.
Cc1ccc(S(=O)(=O)N(CC(=O)NC2CCCCCC2)c2ccccc2F)cc1	-1.3%	-3.6%	-0.1%	-2.1%	8.1	.
Cc1nc2ccn(Cc3cccnc3)c(=O)c2cc1C(=O)NCc1ccc(Cl)cc1	.	12.6µM*	.	.	.	.
CN(C)S(=O)(=O)c1cc(NC(=O)C2=COCCO2)ccc1Cl	7.0%	-3.4%	-0.1%	-2.1%	-12.9	?
Nc1ccc(Sc2cnn(-c3ccccc3)c(=O)c2Cl)cc1	8.2%	20µM*	-1.1%	6.3%	-17.4	-3.2%
Cc1ccccc1OCCNC(=O)CNC(=O)c1ccccc1O	1.8%	28.2µM*	-1.2%	3.5%	-2.0	.
Cc1ccc(OCC(=O)Nc2ccc(-c3nc4ncccc4o3)cc2)c(C)c1	7.7%	25.1µM*	-1.4%	27.2%	-4.7	4.0%
Cc1ccc(-n2cc3c(c2-c2ccccc2Br)c(=O)n(C)c(=O)n3C)cc1N	.	-11.6%	.	.	.	.
COc1ccc(CCC(=O)NO)cc1	.	0.9%	.	.	.	.
Cc1ccc(C(=O)c2cn(Cc3cccc(C)c3)c3nc(C)ccc3c2=O)cc1	.	3.6%	.	.	.	.
